CDK5 p35 inh – inhibitors of human CDK5/p35 kinase, primary screen, biochemical, single concentration; Cyclin-dependent kinase 5 (Homo sapiens) + Cyclin-dependent kinase 5 activator 1 (Homo …; Recombinant CDK5/p35, ADP-Glo luminescence, 60 min; inhibition, % at 10 µM; 330,000 compounds, 0.01% hits; AID 488839, 2010;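 active means highest replicate inhibition of at least 50% and at least 75% of replicates reaching 50%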;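 further: plate controls were DMSO neutral control for no effect and GW8510 at 10 µM for full effect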
NSD2 HMT inh – NSD2 histone methyltransferase inhibitors, primary screen, biochemical, AlphaScreen, single concentration, set 2. 310,000 compounds, 0.54% hits. AID 743445, 2014. Histone-lysine N-methyltransferase NSD2 (Homo sapiens), O96028. NSD2 peptide methylation, 120 min. inhibition, % at 12.5 µM; in the data active means inhibition above about 50%
ALR H2O2 inh – inhibitors of human ALR sulfhydryl oxidase, primary screen, biochemical, H2O2 detection, HRP-luminol luminescence, single point; FAD-linked sulfhydryl oxidase ALR (Homo sapiens), P55789; purified ALR, DTT oxidation; inhibition, % (concentration not given with the values); 290,000 compounds, 3.8% hits; AID 485317, 2010;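 active means mean replicate inhibition above about 79%, with every replicate also reaching it, limit read from the data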
Target sequence (P55789 whole entry, looked up): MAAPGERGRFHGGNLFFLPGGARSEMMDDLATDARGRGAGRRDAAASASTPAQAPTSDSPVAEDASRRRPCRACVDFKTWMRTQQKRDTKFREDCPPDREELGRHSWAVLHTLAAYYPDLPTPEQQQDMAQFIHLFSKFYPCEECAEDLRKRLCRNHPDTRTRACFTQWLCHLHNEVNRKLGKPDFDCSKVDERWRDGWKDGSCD
CASP6 VEID inh – human caspase-6 inhibitors, primary screen, biochemical, VEID-R110 fluorescence, single point, set 2. P55212. purified caspase-6, Z-VEID-R110 cleavage fluorescence. inhibition, % at 12.5 µM. 350,000 compounds, 0.53% hits. AID 686996, 2013;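 active means mean inhibition across replicates at least about 35%, with every replicate also reaching that limit, limit read from the data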;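 further: 0% = median of neutral control wells and 100% = no fluorescence left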
Target sequence (P55212 24-179 limits assumed): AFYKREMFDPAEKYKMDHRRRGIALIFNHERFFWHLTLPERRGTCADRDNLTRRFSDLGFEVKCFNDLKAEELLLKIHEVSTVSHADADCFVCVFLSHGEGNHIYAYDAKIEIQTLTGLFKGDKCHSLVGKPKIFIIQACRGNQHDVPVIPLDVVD
Target sequence (P55212 194-293 limits assumed): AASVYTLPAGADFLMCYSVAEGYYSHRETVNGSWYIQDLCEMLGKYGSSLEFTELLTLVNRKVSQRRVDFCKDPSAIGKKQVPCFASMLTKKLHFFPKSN
Mot1-301 SUMO – yeast Mot1-301 growth rescue at high temperature, primary screen, SUMOylation pathway inhibitor project, S. cerevisiae, ATP luminescence, 38.5C | growth rescue, % at 18.8 µM | 320,000 compounds, 1% hits | S. cerevisiae Mot1-301 growth rescue; percent above DMSO median, 100 means doubled | AID 2716, 2010;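 active means every valid replicate shows activation above 250% relative to neutral control wells; inactive means the rest, any valid replicate at or below 250%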;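 further: OY570 slx delta 5 strain wells were the positive control but not used for scaling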
Glyco luc inh – increase of ERlucT glycosylation luciferase signal, primary screen, N-linked glycosylation inhibitor project, D54 ERlucT cells, luminescence, set 2; D54 ERlucT glycosylation luciferase reporter, 24 h; percent of 100 nM tunicamycin response; reporter increase, % at 12.5 µM; 360,000 compounds, 0.23% hits; AID 588692, 2011;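 active means mean luciferase reporter signal, scaled so untreated is 0 and the glycosylation-blocking control 100, at or above a set limit in every replicate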;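 further: luciferase carries N-glycosylation sites so blocking glycosylation raises the light; 0% = median of neutral control wells and 100% = median of 100 nM tunicamycin wells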
An asterisk follows results filed as active; . = no result shown. Hits are enriched below; roughly 3.9% of the tested compounds scored in any of these assays.

SMILES	CDK5 p35 inh	NSD2 HMT inh	ALR H2O2 inh	CASP6 VEID inh	Mot1-301 SUMO	Glyco luc inh
CCn1c(NCc2cc(OC)ccc2OC)nc2ccccc21	1	6	4	.	-6	0
CC(CNS(=O)(=O)c1ccccc1)Sc1ncccn1 (configuration not stated)	-1	0	-3	0	346*	0
Cc1ccc2cc(CCl)c(Cl)nc2c1	0	.	98*	0	-11	0
CCOc1ccc(Cl)cc1CNc1nnnn1C	2	-2	13	-1	5	1
C[C@H]1CCCCO[C@H](CN(C)C(=O)NC2CCCCC2)[C@@H](C)CN([C@@H](C)CO)C(=O)c2cc(NC(=O)Cc3ccccc3)ccc2O1	.	.	.	2	.	.
Cc1nnc2sc(SCc3ccccc3Cl)nn2c1=O	0	8	96*	-1	.	3
Cc1ccc(NC2=C(Cl)C(=O)OC2OC(=O)c2ccco2)cc1C (configuration not stated)	-2	1	91*	3	144	3
COc1cc2c(cc1OC)-c1cc(Nc3ccc(F)cc3)nc(=O)n1CC2	-1	0	-3	-1	-1	2
Cc1ccc(-c2nc3ccc(Cl)cn3c2Cc2ccsc2)cc1	.	.	.	37*	.	-1
O=C(Nc1ccc2c(c1)[C@@H]1C[C@@H](CC(=O)N3CCCCC3)O[C@H](CO)[C@@H]1O2)c1ccc2c(c1)OCO2	.	.	.	-1	.	.
Nc1ncnc2c1ncn2[C@@H]1O[C@H](COP(=O)(O)O)[C@@H](O)[C@H]1O	-5	.	-38	.	-71	1
COC(=O)C1C(C(C)C)N(c2ccccc2)OC1(C)O (configuration not stated)	0	1	86*	1	0	1
CCCOc1ccc(Br)cc1CSC(=N)N	2	-6	-56	0	-9	13
COc1ccccc1CNC(=O)C[C@H]1CC[C@@H]2[C@H](COC[C@@H](O)CN2Cc2cccc(-c3ccncc3)c2)O1	.	.	.	0	.	.
COc1cc(-c2cc(=O)c3c(O)c(OC)c(OC)cc3o2)cc(OC)c1O	0	.	77*	6	4	14
Cc1cccc(-c2nc(CS(=O)CC(=O)N3CCCCC3)c(C)o2)c1 (configuration not stated)	0	.	100*	1	54	2
CCCCNc1nc(NCc2ccccc2)nc2ccccc12	.	.	.	44*	.	.
COc1cccc(-c2nc(CS(=O)(=O)CC(=O)Nc3ccccc3Cl)c(C)o2)c1	-2	-1	87*	5	102	-1
CCCN1[C@H](C(=O)N[C@@H](C)c2ccccc2)[C@@H](CO)[C@@H]2Cn3c(ccc(-c4ccc(F)cc4)c3=O)[C@@H]21	.	.	.	-1	.	.
O=S(=O)(NCC(c1cccnc1)N1CCN(c2ccccc2)CC1)c1cccs1 (configuration not stated)	1	5	98*	.	168	0
Cc1ccc(/C=C(\C#N)C(=O)NCC2CCCO2)o1 (configuration not stated)	0	6	-4	4	13	1
CCCCOc1ccc(N2CC(C(=O)NCCc3ccc(OC)c(OC)c3)CC2=O)cc1 (configuration not stated)	2	8	-5	.	909*	-2
CCCNC(=O)N1[C@@H]2c3ccc(-c4cccc(OC)c4)c(=O)n3C[C@H]1[C@H](CO)[C@H]2C(=O)NC1CCC1	.	.	.	0	.	.
Cc1c(CC(=O)O)c(=O)oc2cc(OCc3nn[nH]n3)ccc12	-1	-3	2	.	-10	1
COc1cc(OC)cc(-c2n[nH]c(=S)n2-c2ccc3c(c2)OCCO3)c1	2	-3	1	-2	5	3
SMILES	CDK5 p35 inh	NSD2 HMT inh	ALR H2O2 inh	CASP6 VEID inh	Mot1-301 SUMO	Glyco luc inh
CCC(=O)N1c2ccc(S(=O)(=O)N3CCN(CC)CC3)cc2CC1C (configuration not stated)	0	-1	3	-2	5	1
COc1ccc(Oc2c(C)oc3c(CN4CCOCC4)c(O)ccc3c2=O)cc1	0	2	1	.	-5	1
CN1CCN(S(=O)(=O)c2ccc(F)cc2)CC1	.	3	.	-1	.	2
COc1ccc(-c2nc(CS(=O)CC(=O)NCCCN3CCCC3)c(C)o2)cc1OC (configuration not stated)	-2	0	99*	.	-4	2
O=C1NC2(CCCCCC2)C(=O)N1Cc1ccccc1	-1	0	23	-1	-3	-2
O=C(O)c1cc(S(=O)(=O)N2CCCCCC2)ccc1Cl	-1	0	-2	.	55	2
CCCCC(=O)Nc1ccc(NCc2ccc(C)s2)cc1	-1	3	97*	-1	-20	-4
CCc1ccc(-c2nc(CS(=O)CC(=O)NC3CCCCCC3)c(C)o2)cc1 (configuration not stated)	-4	6	99*	6	-8	2
CC(C)c1ccc(NC2CCCN(C(=O)CN3C(=O)CSC3=O)C2)cc1 (configuration not stated)	0	3	98*	-2	-9	-3
CC(=O)NC(NC(=S)Nc1ccccc1Br)C(Cl)(Cl)Cl (configuration not stated)	0	-9	-4	-2	-15	0
COc1ccc(S(=O)(=O)N(C)C[C@@H]2Oc3ccc(NC(=O)C4CCCCC4)cc3CC(=O)N([C@@H](C)CO)C[C@H]2C)cc1	.	.	.	-2	.	.
N=C1/C(=C/c2ccco2)C(=O)N=C2SC(CC(=O)N3CCCC3)=NN12	-7	33	10	51*	-8	0
CC(C(=O)Nc1ccc(O)cc1)c1cccc(C(=O)c2ccccc2)c1 (configuration not stated)	-1	1	99*	2	-2	-3
COc1cccc(-c2nc(CS(=O)(=O)CC(=O)NC3CCCC3)c(C)o2)c1	-1	0	98*	0	7	1
COCC(=O)N(C)C[C@@H]1Oc2ncc(C#CCC3CCCC3)cc2C(=O)N([C@H](C)CO)C[C@@H]1C	.	.	.	3	.	.
Cc1ccc(N2CN=c3s/c(=C\c4cccnc4)c(=O)n3C2)cc1	1	-2	-10	.	-10	-6
CC(=O)N1CCC(c2c[nH]c3ccccc23)CC1	0	-2	96*	-2	1	1
C[C@H]1CN([C@@H](C)CO)S(=O)(=O)c2ccc(-c3ccccc3)cc2O[C@H]1CN(C)C(=O)Nc1ccccc1F	.	.	.	1	.	.
